Source: PubChem BioAssay AID1159580 (chemical genetic matrix, 2015)
Among all 5,500 compounds or so, about 2,000 (36%) were called active. Not shown: some 18% with an inconclusive outcome. No stated cut-off is given here; in the data, active means normalized growth mostly below about 0.91 (no sharp cut-off); inconclusive means no clear call, values can overlap the other calls; inactive means mostly above about 0.92. This is one part of the list.

Test: chemical genetic growth profiling, strain panel (AID 1159580);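 further: tested at 20 µM; growth read once vehicle control cultures reached saturation at 30 °C; 1 = growth at the plate median or of vehicle wells; lower values mean less growth of the strain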
Details: growth OD

Measured: normalized growth

CN1CCOC(c2ccccc2)c2ccccc2C1 (configuration not stated)
inactive: S. cerevisiae deletion strains, locus YJR075W, strain HOC1, hits give low values 0.992 | S. cerevisiae deletion strains, locus YKL009W, strain mrt4, hits give low values 0.956 | S. cerevisiae deletion strains, locus YKL068W, hits give low values 1.01 | S. cerevisiae deletion strains, locus YKL085W, strain MDH1 (second series), hits give low values 0.996 | S. cerevisiae deletion strains, locus YKL085W, strain MDH1, hits give low values 0.996 | S. cerevisiae deletion strains, locus YKL160W, strain elf1, hits give low values 0.993 | S. cerevisiae deletion strains, locus YKL190W, strain CNB1, hits give low values 1 | S. cerevisiae deletion strains, locus YKR001C, strain vps1, hits give low values 1.03 | S. cerevisiae deletion strains, locus YKR026C, strain gcn3, hits give low values 0.978 | S. cerevisiae deletion strains, locus YKR091W, strain srl3, hits give low values 0.984 | S. cerevisiae deletion strains, locus YLL001W, strain dnm1, hits give low values 0.976 | S. cerevisiae deletion strains, locus YLL026W, hits give low values 0.99 | S. cerevisiae deletion strains, locus YLL041C, strain sdh2, hits give low values 0.983 | S. cerevisiae deletion strains, locus YLR027C, strain aat2, hits give low values 1 | S. cerevisiae deletion strains, locus YLR039C, strain RIC1, hits give low values 1.01 | S. cerevisiae deletion strains, locus YLR058C, strain SHM2, hits give low values 1 | S. cerevisiae deletion strains, locus YLR102C, strain apc9, hits give low values 1.02 | S. cerevisiae deletion strains, locus YLR113W, strain HOG1, hits give low values 0.997 | S. cerevisiae deletion strains, locus YLR221C, strain rsa3, hits give low values 0.983 | S. cerevisiae deletion strains, locus YLR258W, strain gsy2, hits give low values 0.948 | S. cerevisiae deletion strains, locus YLR262C, strain YPT6 (second series), hits give low values 0.955 | S. cerevisiae deletion strains, locus YLR262C, strain YPT6, hits give low values 1.02 | S. cerevisiae deletion strains, locus YLR268W, strain sec22, hits give low values 1.07 | S. cerevisiae deletion strains, locus YLR320W, strain mms22, hits give low values 0.975 | S. cerevisiae deletion strains, locus YLR330W, strain CHS5, hits give low values 1.01 | S. cerevisiae deletion strains, locus YLR342W, strain FKS1 (second series), hits give low values 1.01 | S. cerevisiae deletion strains, locus YLR342W, strain FKS1, hits give low values 0.982 | S. cerevisiae deletion strains, locus YLR357W, strain rsc2, hits give low values 0.954 | S. cerevisiae deletion strains, locus YLR370C, strain arc18, hits give low values 0.982 | S. cerevisiae deletion strains, locus YLR371W, strain rom2, hits give low values 1.04 | S. cerevisiae deletion strains, locus YLR384C, strain iki3, hits give low values 0.979 | S. cerevisiae deletion strains, locus YLR418C, strain cdc73, hits give low values 1.05 | S. cerevisiae deletion strains, locus YML016C, strain PPZ1, hits give low values 0.999 | S. cerevisiae deletion strains, locus YML032C, strain rad52, hits give low values 1.03 | S. cerevisiae deletion strains, locus YML120C, strain ndi1, hits give low values 0.995 | S. cerevisiae deletion strains, locus YML124C, strain tub3, hits give low values 1.02 | S. cerevisiae deletion strains, locus YMR058W, strain fet3, hits give low values 1.01 | S. cerevisiae deletion strains, locus YMR078C, strain ctf18, hits give low values 1.01 | S. cerevisiae deletion strains, locus YMR125W, strain sto1, hits give low values 0.967 | S. cerevisiae deletion strains, locus YMR129W, hits give low values 0.999 | S. cerevisiae deletion strains, locus YMR205C, strain PFK2, hits give low values 0.966 | S. cerevisiae deletion strains, locus YMR223W, strain ubp8, hits give low values 1.01 | S. cerevisiae deletion strains, locus YMR231W, strain pep5, hits give low values 0.973 | S. cerevisiae deletion strains, locus YMR263W, strain SAP30, hits give low values 1.02 | S. cerevisiae deletion strains, locus YMR307W, strain GAS1, hits give low values 1.15 | S. cerevisiae deletion strains, locus YNL067W, strain RPL9B, hits give low values 1.02 | S. cerevisiae deletion strains, locus YNL071W, strain lat1, hits give low values 0.951 | S. cerevisiae deletion strains, locus YNL128W, strain TEP1, hits give low values 1.01 | S. cerevisiae deletion strains, locus YNL153C, strain GIM3, hits give low values 1.02 | S. cerevisiae deletion strains, locus YNL183C, strain NPR1, hits give low values 0.945 | S. cerevisiae deletion strains, locus YNL209W, strain ssb2, hits give low values 0.981 | S. cerevisiae deletion strains, locus YNL233W, strain BNI4, hits give low values 1.01 | S. cerevisiae deletion strains, locus YNL248C, strain rpa49, hits give low values 0.954 | S. cerevisiae deletion strains, locus YNL250W, strain rad50, hits give low values 1.01 | S. cerevisiae deletion strains, locus YNL271C, strain bni1, hits give low values 1.02 | S. cerevisiae deletion strains, locus YNL298W, strain CLA4, hits give low values 1.01 | S. cerevisiae deletion strains, locus YNL307C, strain MCK1, hits give low values 1.02 | S. cerevisiae deletion strains, locus YNL322C, strain KRE1 (second series), hits give low values 0.958 | S. cerevisiae deletion strains, locus YNL322C, strain KRE1, hits give low values 0.941 | S. cerevisiae deletion strains, locus YNR049C, strain mso1, hits give low values 0.968 | S. cerevisiae deletion strains, locus YNR052C, strain pop2, hits give low values 1.03 | S. cerevisiae deletion strains, locus YOL006C, strain TOP1, hits give low values 1.07 | S. cerevisiae deletion strains, locus YOL012C, strain htz1 1.34 | S. cerevisiae deletion strains, locus YOL147C, strain pex11, hits give low values 1.01 | S. cerevisiae deletion strains, locus YOR001W, strain rrp6, hits give low values 0.99 | S. cerevisiae deletion strains, locus YOR061W, strain CKA2, hits give low values 1.01 | S. cerevisiae deletion strains, locus YOR069W, strain VPS5, hits give low values 1 | S. cerevisiae deletion strains, locus YOR070C, strain gyp1, hits give low values 0.981 | S. cerevisiae deletion strains, locus YOR080W, strain dia2, hits give low values 0.989 | S. cerevisiae deletion strains, locus YOR083W, strain WHI5, hits give low values 0.971 | S. cerevisiae deletion strains, locus YOR106W, strain vam3, hits give low values 0.963 | S. cerevisiae deletion strains, locus YOR136W, strain idh2, hits give low values 1.01 | S. cerevisiae deletion strains, locus YOR144C, strain elg1, hits give low values 1.02 | S. cerevisiae deletion strains, locus YOR184W, strain ser1, hits give low values 1.02 | S. cerevisiae deletion strains, locus YOR231W, strain MKK1, hits give low values 0.995 | S. cerevisiae deletion strains, locus YOR265W, strain rbl2, hits give low values 0.985 | S. cerevisiae deletion strains, locus YOR270C, strain vph1, hits give low values 0.917 | S. cerevisiae deletion strains, locus YOR290C, strain snf2, hits give low values 0.966 | S. cerevisiae deletion strains, locus YOR316C, strain cot1, hits give low values 1.02 | S. cerevisiae deletion strains, locus YPL051W, strain arl3, hits give low values 0.995 | S. cerevisiae deletion strains, locus YPL055C, strain LGE1, hits give low values 1 | S. cerevisiae deletion strains, locus YPL078C, strain atp4, hits give low values 0.979 | S. cerevisiae deletion strains, locus YPL106C, strain sse1, hits give low values 0.921 | S. cerevisiae deletion strains, locus YPL240C, strain hsp82, hits give low values 0.969 | S. cerevisiae deletion strains, locus YPL241C, strain CIN2, hits give low values 1.01 | S. cerevisiae deletion strains, locus YPL256C, strain CLN2, hits give low values 0.997 | S. cerevisiae deletion strains, locus YPR119W, strain clb2, hits give low values 1.01 | S. cerevisiae deletion strains, locus YPR141C, strain kar3, hits give low values 1.01 | S. cerevisiae deletion strains, locus YPR163C, strain tif3, hits give low values 1.03 | S. cerevisiae deletion strains, locus YPR167C, strain met16, hits give low values 1.02 | S. cerevisiae deletion strains, strain wtn01, hits give low values 1.02 | S. cerevisiae strains, strain wild type, hits give low values 1.01
